IEC-6 cytotox – counter-screen for KLF5 inhibitors: cytotoxicity in IEC-6 cells. IEC-6 cytotoxicity, luminescence viability. inhibition, % at 5 µM. 290,000 compounds, 0.78% hits. AID 1825; in the data active = inhibition above about 22%;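 also: 0% = plate median of test compound wells and 100% = cytotoxic reference compound wells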
Ba/F3 V617F tox – reduce viability of Ba/F3 cells dependent on JAK2V617F | Ba/F3 EpoR-JAK2V617F viability, ATP luminescence | inhibition, % at 5.6 µM | 220,000 compounds, 1.1% hits;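 active = inhibition above the campaign mean plus 3 SD over all tested compounds, cut at about 24% in these data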;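 also: cytokine-independent growth of Ba/F3 cells driven by EpoR plus mutant JAK2; 0% = DMSO-treated cells and 100% = JAK inhibitor I control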
aSyn UTR inh – MLPCN primary screen, SNCA 5' untranslated region; alpha-synuclein 5'UTR reporter, inhibitor activity; inhibition, % (tested at 7.5 µM); 300,000 compounds, 0.82% hits; AID 1813; in the data active = inhibition above about 60%;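 also: H4 neuroglioblastoma cells stably carrying SNCA 5'UTR luciferase fusion; 0% = DMSO wells and 100% = positive control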
BaF3 tox – reduces parental Ba/F3 cell viability, JAK2V617F counter-screen; CellTiter-Glo ATP luminescence; inhibition, % at 5.6 µM; 220,000 compounds, 1.1% hits; AID 1486;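 active = inhibition above a per-campaign cutoff, the mean inhibition of all tested compounds plus 3 SD, cut at about 27% in these data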;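 also: 0% = DMSO wells and 100% = JAK Inhibitor I control wells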
KLF5 inhibitor – kruppel-like factor 5 inhibition | inhibition, % at 5 µM | 290,000 compounds, 0.23% hits | AID 1700 | DLD-1 KLF5 promoter-luciferase reporter, luminescence;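 active = inhibition above a per-plate limit of that plate's mean compound inhibition plus 3 SD, cut at about 60% in these data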;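 also: 0% = DMSO wells and 100% = LY294002 at 200 µM; higher means less KLF5 promoter-driven luciferase light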
APP transl inh – APP translation inhibition; SH-SY5Y APP 5'UTR-luciferase reporter, luminescence; inhibition, % at 2 µM; 190,000 compounds, 0.82% hits; AID 1285;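 active = inhibition above a set limit, derived from the sample mean plus 3 SD, cut at about 45% in these data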
Numbers without * were called inactive; · = no result shown. Most compounds without a hit are left out; they make up all but 2.1% or so of the library.

SMILES	IEC-6 cytotox	Ba/F3 V617F tox	aSyn UTR inh	BaF3 tox	KLF5 inhibitor	APP transl inh
O=[N+]([O-])c1ccc(O)c(/C=N/Nc2nc3ccccc3[nH]2)c1	4	-1	47	5	24	81*
O=[N+]([O-])c1ccc(/C=N/N=C/c2ccc([N+](=O)[O-])o2)o1	5	3	·	-2	-46	94*
N=c1ccn(CC(=O)c2ccc(-c3ccccc3)cc2)cc1	4	98*	110*	75*	-3	8
Cc1ccc(/C=C/c2nc3ccccc3s2)s1	0	-2	71*	2	-120	-98
C=CCN(C(=O)CCc1ccccc1OC)c1nc(-c2ccc(S(C)(=O)=O)cc2)cs1	-1	·	71*	·	7	·
Nc1ccccc1NC1=CC(=O)CC(c2ccco2)C1 (configuration not stated)	-1	0	3	3	-2	-36
COc1ccccc1/C=N/NC(=O)c1c(-c2ccccc2)noc1C	-1	·	15	·	-7	·
CSCC(C)N1CCC(n2nccc2NC(=O)CCCc2ccccc2)CC1 (configuration not stated)	-4	·	13	·	-15	·
OC1(c2ccc(Cl)cc2)CCN(Cc2cn[nH]c2-c2ccccc2)CC1	14	13	70*	-1	-6	·
CCN(CC(=O)Nc1c(F)cccc1F)C(=O)c1ccc(Cl)c(S(=O)(=O)N2CCCCC2)c1	6	·	-3	·	9	·
CC(C)c1ccc(C(C(=O)NC2CCCC2)N(C(=O)c2csnn2)C2CC2)cc1 (configuration not stated)	-6	·	-1	·	-8	·
O=C(NCc1ccccc1)C(=O)Nc1cccc(C(=O)O)c1	12	5	74*	-1	-90	·
COc1cccc(CNC(=O)CC2Sc3ccccc3NC2=O)c1 (configuration not stated)	0	1	-16	59*	-16	-12
CC(Sc1nnc(-c2ccncc2)n1C)C(=O)Nc1nccs1 (configuration not stated)	-3	·	9	·	-10	·
CCC(O)CNc1nc(SC)nc2sc3c(c12)CCN(C)C3 (configuration not stated)	-5	-2	15	57*	-40	-2
COc1cc(/C=N/NC(=O)c2ccccc2O)ccc1OCC(=O)Nc1ccccc1	-2	·	-140	·	-105	·
Cc1nc2ccc(NC(=O)c3ccccc3)cc2s1	-1	-1	-106	2	-94	-82
CC1(C)CC(=O)C(C(C2=C(O)CC(C)(C)CC2=O)c2ccc(O)c([N+](=O)[O-])c2)=C(O)C1	-5	3	0	94*	-19	-18
COc1cccc(CN(C)C(=O)c2cc(COc3ccc4ncccc4c3)on2)c1	14	54*	-15	71*	-32	9
Cc1ccc(S(=O)(=O)NCc2ccc(C(=O)NC3CCCCC3)cc2)cc1	-5	·	8	·	-17	·
CC[n+]1c(/C=C/c2c[nH]c3ccccc23)ccc2cc(C)ccc21	10	91*	·	79*	17	-6
CCC(Oc1ccccc1)C(=O)Nc1cc(C)on1 (configuration not stated)	1	-1	6	-3	1	5
Oc1ccccc1C(Nc1nccs1)c1ccc2cccnc2c1O (configuration not stated)	14	2	77*	-6	27	·
COCc1cc(C)nc2sc(C(=O)NN)c(-n3cccc3)c12	-7	1	71*	6	-33	6
Nc1ccc(-c2ncc(-c3ccccc3)o2)cc1	2	·	86*	·	24	·
SMILES	IEC-6 cytotox	Ba/F3 V617F tox	aSyn UTR inh	BaF3 tox	KLF5 inhibitor	APP transl inh
COc1ccc(C(=O)c2c(C(F)(F)F)oc3c2C(=O)c2ccccc2C3=O)cc1	13	0	109*	0	-13	27
CCCCC(C(=O)NC1CCCC1)N(C(=O)c1snc(C(N)=O)c1N)c1ccc(C)cc1 (configuration not stated)	0	·	23	·	7	·
CC1=C(C(=O)OC2CCCC(C)C2)C(c2ccccc2)NC(=O)N1 (configuration not stated)	1	·	-1	·	-14	·
Cc1ccc(-c2nc(C)sc2CC(=O)OCC(=O)Nc2ccc(F)c(Cl)c2)cc1	·	·	0	·	·	·
CN1CCN(C(c2ccc(Cl)cc2)c2cc(Cl)c3cccnc3c2O)CC1 (configuration not stated)	6	·	77*	·	51	·
O=C(Nc1cnc2ccccc2c1)c1cccnc1	-4	3	-101	1	-174	-106
COc1cc(C(=O)N2CCN(c3cc(Cl)ccc3Cl)CC2)cc(OC)c1OC	61*	65*	89*	63*	49	-2
O=C(Nc1cnn(Cc2ccc(Cl)cc2)c1)c1ccc([N+](=O)[O-])cc1	-3	-1	22	2	6	13
C=CCn1c(=NC(=O)c2ccccc2[N+](=O)[O-])sc2cc(S(C)(=O)=O)ccc21	1	0	-7	0	25	14
CC1CN(c2ccc([N+](=O)[O-])c(NCCOc3ccc(Cl)cc3)c2)CC(C)N1 (configuration not stated)	-2	·	104*	·	-16	·
O=C(Nc1nccs1)C1CC(=O)N(CCc2ccc(F)cc2)C1 (configuration not stated)	-3	·	-4	·	7	·
CN(Cc1cccc(Cl)c1)C(=O)C1CCC(=O)N(C2CC2)C1 (configuration not stated)	6	·	-16	·	9	·
O=C(NCCc1csc(-c2cccnc2)n1)c1ccco1	4	-4	13	96*	-27	3
COc1ccc(-c2cc3c(=O)n(CC(=O)N4CCCC4)ncn3n2)cc1	-4	·	1	·	-31	·
COc1ccc(N2CC(C(=O)Nc3ncccc3C)CC2=O)cc1 (configuration not stated)	-6	-3	31	101*	-4	-11
N#Cc1cc2cc3c(cc2nc1SCC(=O)N1CCOCC1)OCCO3	5	·	110*	·	-61	·
O=C(N/N=C/c1cccc([N+](=O)[O-])c1)c1cnccn1	3	0	-6	4	-12	5
CC[N+](CC)(CC#Cc1ccccc1)CC#Cc1ccccc1	3	89*	-12	67*	-19	·
Cc1cc(Br)ccc1NC(=O)CNC(=O)Cn1ncc(Cl)c(Cl)c1=O	6	3	63*	8	8	96*
Cc1c(C(=O)N2CCOCC2)c(S(=O)(=O)N2CCN(c3ccc(Cl)cc3)CC2)c(C)n1C	-8	·	-2	·	-6	·
COc1ccc(-n2c(C)c(C)c3c(NCCCO)ncnc32)cc1	1	·	-81	·	-66	·
NC(=O)c1ccccc1NC(=O)COC(=O)C1(c2ccccc2)CC1	·	·	-5	·	·	·
Cc1ccc(-c2csc(NC(=O)c3ccc(C)o3)n2)cc1	-7	2	-3	5	-6	-13
Cn1c(N)c(C(=O)COC(=O)CSc2ccccc2)c(=O)n(C)c1=O	0	4	-4	8	-19	13
CCCNc1nc2c(c(=O)n(C)c(=O)n2C)n1Cc1cccc(C)c1	4	42*	-13	45*	-30	-8
CN1CCN(c2ccc(NC(=O)N3CCc4ccccc43)cc2)CC1	-5	·	70*	·	38	·
CCOc1ccccc1NC(=S)N1CCN(c2ccccc2F)CC1	2	·	-7	·	-28	·
Nn1c(-c2ccc(F)cc2)nc2ccccc2c1=O	8	·	6	·	-13	·
CCOC(=O)c1c(NC(=O)C2=COCCO2)sc2c1CCN(C(=O)OC)C2	·	·	5	·	·	·
NS(=O)(=O)c1ccc(CCNC(=O)C(=O)c2cn(CC(=O)N3CCCC3)c3ccccc23)cc1	0	·	-7	·	-3	·

Screening data deposited in PubChem BioAssay by several laboratories.
